Here are results for 87 compounds from PubChem BioAssay AID743269 (The Scripps Research Institute Molecular Screening Center, 2014).

Among all 370,000 compounds or so, about 2,400 (0.65%) were called active. The list comes from a sample in which actives are over-represented; it also holds similar structures and randomly drawn compounds. Unmarked numbers belong to inactive results.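 How the source made its calls: active means inhibition above the screen-wide mean plus 3 SD (cut at about 13% in these data); inactive means the rest.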

The subject of this assay is HIV-1 integrase (with human LEDGF/p75). Briefly: blockers of LEDGF/p75-dependent integrase strand transfer – biochemical, TR-FRET, high throughput, primary screen (AID 743269).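 Further: signal is the Cy5 over europium emission ratio at 671 and 618 nm; 0% = plate median of compound wells.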 Particulars: TR-FRET IN-LEDGF/p75 DNA integration, Eu/Cy5; at 3.7 µM; active compounds read high. Background: In TR-FRET formats the signal depends on donor and acceptor labels being close together.
For `NNc1cccc(C=Cc2ccccc2)cc1=O`, the inhibition (in general, the drop in the measured response relative to a control, in per cent) is 29.3% (active).
To `COc1ccccc1C(=O)CSc1nnc(-c2ccccn2)n1-c1ccccc1` belongs -0.35%; to `O=C(CSc1nnc(-c2ccccn2)n1-c1ccccc1)Nc1ccc2cn[nH]c2c1`, 3.75%.
To `COc1cccc(CNC(=O)CNS(=O)(=O)c2ccc3nc(C)sc3c2)c1OC` belongs 2.85%; to `COc1ccc(/C=C2\CC3(OC(C)=O)CCCN2C3)cc1` (configuration not stated), -2.77%; to `CC(=O)Nc1ccc(OC[C@@H](O)CN2CCC(C(O)(c3ccccc3)c3ccccc3)CC2)cc1`, -1.09%.
For the compound `C[C@H]1CCC/C=C/C(=O)c2c(O)cc(O)cc2CC(=O)O1`, the inhibition was -2.09%.
The value for `C=CCN1C(=O)[C@H](CC(=O)NCCCN2CCCC2=O)[C@@]2(C(=O)OCC)CCCC=C12` was -3.27%; that for `COc1ccc([N+](=O)[O-])cc1NC(=O)COC(=O)/C=C/c1ccco1` was -5.28%.
The value for `COc1ccnc(C(=O)N2CCC(Oc3cccnc3)CC2)c1` was -0.27%; that for `COc1ccc(NC(=O)C(NC(C)=O)C(=O)NCc2ccccc2Cl)cc1` (configuration not stated) was 41.8% (active); that for `O=C(Nc1cc(F)cc(F)c1)OC1CCC12CCC(c1ccccc1)CC2` (configuration not stated) was -2.65%.
To `CC(CCN1CCC(C(O)(c2ccccc2)c2ccccc2)CC1)Oc1ccc(C(F)(F)F)cc1` (configuration not stated) belongs -3.25%.
Turning to `COC(=O)[C@]12C[C@H](CC(=O)NCc3cccs3)C(=O)N(CCc3ccc(OC)c(OC)c3)C1=C[C@H](C(C)C)O[C@@H]2C1CC1`, the inhibition was 4.37%.
To `C#CCNC(=O)C[C@H]1C[C@@]2(C(=O)OC)C(=C[C@H](C(C)C)O[C@@H]2C2CC2)N(Cc2ccco2)C1=O` belongs 0.25%.
`COC(=O)C1=C(C)N(C)C(=O)NC1c1ccc([N+](=O)[O-])o1` (configuration not stated): the inhibition was 46.5% (active).
Turning to `COc1ccc(Cn2cc(COC(=O)N(C)Cc3ccccc3)nn2)cc1`, the inhibition is 2.21%.
To `O=C(C1CCN(S(=O)(=O)c2ccccc2)CC1)N1CCN(C2CCCCC2)CC1` belongs -2.53%; to `O=S1(=O)c2c(NCc3ccco3)cccc2Oc2ccccc2CN1Cc1cn(Cc2cccc(C(F)(F)F)c2)nn1`, -4.08%.
On to `c1cncc(CNc2ccnc(-c3ccc4c(c3)OCO4)n2)c1`, for which the inhibition was 2.55%.
To `Cc1ccc(-n2c(SCC(=O)Nc3ccc(S(=O)(=O)Nc4nccs4)cc3)nnc2-c2cccnc2)cc1` belongs 8.17%; to `O=C1C(=O)N(Cc2ccc(-c3ccsc3)cc2)c2ccc(OC(F)(F)F)cc21`, 0.06%.
On to `CCn1nc(C)c(CN2CCN(Cc3ccc(OC)c(C)c3C)C(CCO)C2)c1C` (configuration not stated), for which the inhibition is 13.4% (active).
`O=C1CC(c2ccc3c(c2)OCO3)N=C2N(CC3CC3)C/C(=C/c3ccccc3)N12` (configuration not stated): the inhibition was -0.65%.
With `Fc1ccc2nc(COCc3nc4ccc(F)cc4[nH]3)[nH]c2c1`, the inhibition was 0.7%.
For `Cc1cc(C)cc(C(=O)NC(=S)Nc2ccc3[nH]c(=O)[nH]c3c2)c1`, the inhibition is 3.15%.
Regarding `COc1ccc(C(=O)OCCN(C)C2CN(Cc3cn(Cc4cccc(C)c4)nn3)S(=O)(=O)C2)cc1OC` (configuration not stated), the inhibition was 4.74%.
`c1ccc(C2=Nc3cccc4cccc(c34)N2)cc1`: the inhibition is 15.3% (active).
The value for `COc1ccc(CSc2nnc(-c3cccc(C)c3)n2C)cc1` was 1.05%; that for `Cc1cc(NS(=O)(=O)c2ccc(NC(=O)CSc3nnc(-c4ccc(C(C)(C)C)cc4)n3Cc3ccco3)cc2)nc(C)n1` was 2.06%.
The value for `C=C1C(C(C)C)N(C)C2=NC(c3ccccc3)CC(=O)N12` (configuration not stated) was 1.74%; that for `COC(=O)C[C@@H]1CC[C@@H]2[C@H](COc3ccc(NC(=O)c4cccc(F)c4)cc3C(=O)N2C)O1` was 7.98%.
The value for `C=CCOC/C=C/C#CCN(CC=C)Cc1ccc(OC)cc1OC` was 5.5%; that for `CCc1ccc(CN(C)C(C)C(=O)Nc2ccc(S(=O)(=O)N3CCCC3)cc2)cc1` (configuration not stated) was -3.86%; that for `O=C(CN(C(=O)c1csnn1)c1cccc(Cl)c1)NC1CCCC1` was 27.8% (active).
On to `Cc1ccc(-c2nn(-c3ccccc3)cc2/C=C2\SC(=S)N(CCCCCC(=O)O)C2=O)o1`, for which the inhibition is 13.6% (active).
The value for `COc1ccc(C2CC(c3cccs3)=NN2c2nc(C)c(C(C)=O)s2)cc1OC` (configuration not stated) was -0.06%; that for `CC(=O)c1ccc(OCC(=O)N(C)C2CCS(=O)(=O)C2)cc1` (configuration not stated) was 1.55%.
The value for `O=C(NCc1cccs1)C1CCCN(S(=O)(=O)c2ccc([N+](=O)[O-])cc2)C1` (configuration not stated) was 4.07%.
To `O=S1(=O)c2ccc(Br)cc2OC[C@@H](Cc2ccccc2)N1Cc1cn(Cc2ccco2)nn1` belongs 5.73%; to `Cc1ccc(S(=O)(=O)/N=C2\C=C(NS(=O)(=O)c3ccc(C)cc3)C(=O)c3ccccc32)cc1`, 14.9% (active).
As for `COC(=O)[C@]12C[C@H](CC(=O)N3CCOCC3)C(=O)N(Cc3ccc(Cl)cc3Cl)C1=C[C@H](COCc1ccccc1)O[C@@H]2C`, the inhibition is 0.62%.
The value for `Cc1sc2nc(SCC(=O)c3ccc(O)c(O)c3)n(Cc3ccco3)c(=O)c2c1C` was 34.8% (active); that for `O=C(Nc1ccccc1)N1CCN(Cc2nc3ccccc3c(=O)[nH]2)CC1` was -2.46%.
The value for `O=C(N/C(=C\c1ccc(O)cc1)C(=O)N1CCCCC1)c1ccccc1` was 3.65%; that for `CCC(=O)c1c(CC)c2n3c1=CC[C@H]3CC(Br)C=2` (some centres not stated) was -2.29%; that for `Cc1cc(=O)n2[nH]c(-c3sccc3-n3c(C)ccc3C)cc2n1` was 55.6% (active).
Regarding `COc1cccc(CSc2nnc(-c3cccnc3)n2Cc2ccccc2)c1`, the inhibition is -2.05%.
For the compound `COC(=O)C1CN(CC(C)C)CCS(=O)(=O)N1Cc1ccc(F)cc1` (configuration not stated), the inhibition was -4.4%.
Turning to `Oc1c(C=Nc2cccc3nsnc23)ccc2ccccc12`, the inhibition is 25.6% (active).
To `Cc1cccc(C(=O)Nc2c(-c3ccc(F)cc3)nc3ncccn23)c1` belongs 1.19%; to `CCN(CC)C(=O)CC[C@H]1CC[C@]2(CCCN(Cc3ccc(Cl)cc3)C2)O1`, 3.81%; to `COc1ccc(C2Nc3ccccc3C(=O)N2Cc2cccs2)cc1COc1c(C)cccc1C` (configuration not stated), -0.72%.
With `CCn1c2ccccc2c2cc(NC(=O)CSc3nnc(-c4ccccc4)n3-c3ccc(C)cc3)ccc21`, the inhibition was 0.64%.
To `CC(C)CNS(=O)(=O)CC1NCCc2ccccc21` (configuration not stated) belongs -2.87%.
To `O=C(OCCOc1ccccc1F)c1cc(S(=O)(=O)N2CCOCC2)ccc1F` belongs 13.4% (active).
The value for `CCC(C)[C@@H](C(=O)OC)N(CCc1cn(Cc2ccccc2)nn1)S(=O)(=O)c1ccccc1Br` (some centres not stated) was 1.03%; that for `COC(=O)CC1CCc2cc(C)cc(C(CC(C)C)NC(=O)[C@H](CC(C)C)NC(=O)OCc3ccccc3)c2O1` (some centres not stated) was -0.18%.
For `C=C(C)C1CC23C(=O)C4(C(=O)c5ccccc5)C[C@@]5(C)CCC(CC2C1(C)C)(C4=O)C35OC` (some centres not stated), the inhibition is -2.25%.
The value for `COc1ccc(S(=O)(=O)N2CCCCC2)cc1C(=O)NC1CCS(=O)(=O)C1` (configuration not stated) was 19.8% (active).
The value for `O=C(CSc1nc2c(c(=O)[nH]1)CCCC2)N1CCCCC1` was 3.68%.
The value for `NS(=O)(=O)c1ccc(CCNC(=O)CN2C(=O)c3ccccc3S2(=O)=O)cc1` was 4.15%; that for `COC(CNC(=O)[C@H](Cc1ccccc1)NC1(C(=O)NC2CCCCC2)CCCCC1)OC` was 2.51%; that for `COc1ccc(-n2nc(C(=O)NCC(=O)N3CCCCCC3)c3ccccc3c2=O)cc1Cl` was -4.29%.
In the case of `Cc1ccc(-n2c(SCC(=O)Nc3cccc4ccccc34)nnc2-c2ccco2)cc1`, the inhibition is 1.78%.
To `Nc1ccc2nc3c(=O)[nH]c(=S)[nH]c3nc2c1` belongs 39.9% (active).
Regarding `C[C@H]1[C@H](NC(=O)c2cccc(N(C)C)c2)CC[C@@]23CCCN2C(=O)CCC[C@@H]13`, the inhibition was -2.54%.
On to `COC(=O)C1CN(Cc2ccc(F)cc2)CCS(=O)(=O)N1Cc1ccc(Cl)cc1` (configuration not stated), for which the inhibition is -0.83%.
To `CCOc1ccc(N(CC(=O)Nc2c(C)n(C)n(-c3ccccc3)c2=O)S(=O)(=O)c2ccc(Cl)s2)cc1` belongs 2.7%; to `C=CCN(Cc1ccc2c(c1)OCO2)C(C#CC1CC1)C(C)(C)C` (configuration not stated), 0.61%; to `COC(=O)C[C@@H]1CC[C@H]2[C@@H](COc3ccc(NS(=O)(=O)CC(F)(F)F)cc3C(=O)N2C)O1`, -3.99%.
Regarding `C#CCCN([C@H](C(=O)OC)C(C)C)S(=O)(=O)c1ccc(F)cc1Br`, the inhibition was -3.33%.
For the compound `CCCC[C@H]1C2CC(OC(=O)NCc3ccccc3)C(C2)[C@H]2CCCCN21` (some centres not stated), the inhibition was -3.96%.
Regarding `O=S1(=O)c2ccc(N3CCN(Cc4ccccc4F)CC3)cc2Oc2ccccc2CN1Cc1cn(Cc2ccc(Cl)cc2)nn1`, the inhibition was 3.58%.
The value for `CC(C)(C)c1ccc(CSc2nnc(-c3cccs3)o2)cc1` was -0.85%; that for `O=C(CSc1nc2ccccc2n1Cc1ccccc1)NNC(=S)Nc1ccccc1` was 5.2%.
The value for `O=C(OCC#CCSc1nnc(-c2ccco2)o1)c1ccc(F)cc1` was -2.28%; that for `O=C1OC(/C=C/c2ccccc2)=NC/1=C/c1ccco1` was 23.8% (active).
Regarding `O=C(c1cccc(C(F)(F)F)c1)N1CC[C@H]2[C@H](CCCN2Cc2cc(F)cc(F)c2)C1`, the inhibition was 86.5% (active).
Consider `CCCC[C@H](C(=O)N(CC)c1ccccc1)[C@@H](O)c1ccc2ccccc2c1`, for which the inhibition was -3.33%.
The value for `COc1ccc(C(=O)CSc2n[nH]c(N)n2)cc1` was -3.51%; that for `COc1cc(NC(=O)COC(=O)c2cnc(C)cn2)c(C)cc1[N+](=O)[O-]` was -1.79%; that for `CCCNC(=O)CSc1nc(Cc2ccccc2)nc2ccccc12` was -2.65%.
In the case of `COc1ccc(CCNC(=O)CSc2nc3c([nH]2)c(=O)n(C)c(=O)n3C)cc1`, the inhibition was 0.75%.
Take `CC1(C(=O)NS(=O)(=O)c2ccccc2)CCN1C(=O)Cc1ccc(-c2ccccc2)cc1` (configuration not stated): the inhibition was 19.2% (active).
The value for `C[C@H](C(=O)N(C)c1ccccc1)[C@@H](O)c1ccc2ccccc2c1` was -3.07%; that for `COC(=O)[C@@]12CCCCC3=C1N(CCC3)C(=O)[C@H]2CC(=O)NCc1cccc2ccccc12` was 0.3%.
